The list is not random: actives were taken first. Their share in the collection is about 2.4%.
Pol kappa inh-1: blocks human DNA polymerase kappa activity. Q9UBT6. purified Pol kappa, fluorescent DNA synthesis assay, 10 min. Potency, µM (titrated, usually from 107 µM), most hits filed as inhibitors. 400,000 compounds, 0.53% hits. AID 588579
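Pol kappa 10 nM + cpd, 15 min RT; start w/ substrate 50 nM final; fluorescence kinetic read, 0 and 10 min. Neg ctrl: buffer, no enzyme.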
Pol eta inh-1: blocks human DNA polymerase eta activity; 390,000 compounds, 1.2% hits; AID 588591; Potency, µM (titrated, usually from 114 µM), most hits filed as inhibitors; Q9Y253; recombinant Pol eta, fluorescent DNA replication assay
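Pol eta (10 nM) was preincubated with compounds for 15 min at room temperature, after which fluorescent replication substrate (50 nM final) was added to start the reaction. Fluorescence was read kinetically at 0 and 10 min.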
POLB inh: DNA polymerase beta (human) inhibition; Pol beta primer extension/strand displacement, fluorescence kinetic; P06746; 340,000 compounds, 1.3% hits; Potency, µM (top dose mostly 114 µM), hits mostly inhibitors
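Pol beta (10 nM) was preincubated with compound for 15 min at room temperature. The reaction was then started with 50 nM substrate and read immediately and after a further 10 min at room temperature.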
Pol iota inh: blocks human DNA polymerase iota activity | Q9UNA4 | Potency, µM (doses to about 115 µM), hits mostly inhibitors | Pol iota fluorescent replication assay, 10 min | 390,000 compounds, 1% hits
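Pol iota at 10 nM preincubated 15 min with compounds at room temperature; reaction started with fluorescent substrate, 50 nM final. Fluorescence read kinetically at 0 and 10 min; buffer-only wells as negative control.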
WRN helicase inh: blocks human WRN helicase | WRN helicase unwinding, fluorescent forked duplex, kinetic | Potency, µM (top dose mostly 114 µM), hits mostly inhibitors | 360,000 compounds, 0.46% hits; also: nearly all actives have a fitted effect of over 55% in size
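Screening of the MLSMR collection measured strand separation of a quenched forked DNA duplex (100 nM) by 20 nM WRN with 2 mM ATP, all final. Compounds were preincubated with enzyme 15 min at room temperature.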
FEN1 inh: inhibitors of human flap endonuclease 1; Potency, µM (titrated, usually from 114 µM), most hits filed as inhibitors; P39748; 390,000 compounds, 0.35% hits; Recombinant FEN1 flap cleavage, fluorescence, 15 min; also: nearly all actives have a fitted effect of over 65% in size
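Quantitative HTS format: each compound was titrated, incubated with 10 nM nuclease for 15 min at room temperature, then challenged with flap substrate at 50 nM final. Signal change over 15 min gave concentration–effect curves.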
TbPGK inh: validation of Trypanosoma brucei phosphoglycerate kinase inhibitors | shares compounds with Pol kappa inh-1 | Potency, µM (highest dose often 57.5 µM), hits mostly inhibitors | 500 compounds, 79% hits | TbPGK coupled GAPDH assay, Kinase-Glo luminescence; also: nearly all actives have a fitted effect of over 65% in size
Pol iota confirm: Inhibitors of human DNA polymerase iota, confirmation; shares compounds with Pol kappa inh-1; Pol iota primer extension, TAMRA/BHQ fluorescence; Potency, µM, hits mostly inhibitors; 1,500 compounds, 77% hits; AID 720496
Pol kappa inh-2: Pol kappa (human) inhibition, cherry-pick confirmation. purified Pol-kappa, fluorescent strand-displacement substrate. 920 compounds, 76% hits. AID 720501. shares compounds with Pol eta inh-1. Potency, µM, hits mostly inhibitors
Pol eta inh-2: confirmation of human DNA polymerase eta inhibitors. shares compounds with Pol eta inh-1. Pol eta primer extension, TAMRA/BHQ fluorescence, 10 min. Potency, µM, most hits filed as inhibitors. 2,600 compounds, 64% hits. AID 720502
Large screens that a line does not name were inactive (follow-up assays come after a bar, where shown). Calls follow the shape of the dose curve; as a rule, active = well fitted curve in the direction sought with a large enough effect; inconclusive = small, poorly fitted or top-dose-only effect, or another doubt; inactive = no such curve, though single readings can be large; an effect the other way counts as inactive or inconclusive.

O=C(O)CSc1cc(C(=O)c2ccccc2O)cn2c(=O)c3c(-c4ccccc4)csc3nc12	Pol kappa inh-1 inconclusive, Pol eta inh-1 14.1µM, POLB inh 44.7µM, Pol iota inh inconclusive, WRN helicase inh inconclusive, FEN1 inh inconclusive | Pol iota confirm 21.2 | Pol eta inh-2 26.9
COc1cc(OC)c(OC)cc1/C=C1\Oc2cc(OCC(=O)N3Cc4ccccc4C[C@H]3C(=O)O)ccc2C1=O	Pol kappa inh-1 79.4µM, Pol eta inh-1 22.4µM, POLB inh inconclusive, Pol iota inh inconclusive, WRN helicase inh inconclusive, FEN1 inh inconclusive | Pol iota confirm 26.7 | Pol eta inh-2 21.3
O=C(Nc1ccc(S(=O)(=O)Nc2ncccn2)cc1)c1ccc(N2CCCC2=O)cc1	Pol eta inh-1 45µM, POLB inh inconclusive, Pol iota inh inconclusive | Pol iota confirm inconclusive | Pol eta inh-2 inconclusive
COc1cc(NS(=O)(=O)c2ccc(NC(=S)NC(=O)/C=C/c3ccc(OC)c(OC)c3)cc2)ncn1	Pol eta inh-1 31.6µM, Pol iota inh inconclusive, FEN1 inh 44.7µM | TbPGK inh 29.1µM | Pol iota confirm 37.7 | Pol kappa inh-2 26.7
Cc1ccc(-c2nnn(CC(=O)N(Cc3cccs3)C(C(=O)NC(C)(C)C)c3ccco3)n2)o1 (centres undefined)	none
C#CCOCCOCCOCCNc1nc(N2CCN(C(=O)Cn3cc(CCCCN)nn3)CC2)nc(N2CCN(C(=O)Cn3cc(CC(C)O)nn3)CC2)n1 (centres undefined)	none
O=C1/C(=C/c2ccc(O)c(O)c2)Oc2cc(O)ccc21	Pol kappa inh-1 28µM, Pol eta inh-1 20µM, Pol iota inh inconclusive, WRN helicase inh inconclusive, FEN1 inh inconclusive | Pol iota confirm 24 | Pol eta inh-2 34
O=C(NC1CC1)C1CCN(S(=O)(=O)c2cc([N+](=O)[O-])ccc2Cl)CC1	Pol kappa inh-1 50.1µM, Pol eta inh-1 12.6µM, Pol iota inh 10µM, WRN helicase inh inconclusive, FEN1 inh inconclusive (no result: POLB inh) | Pol iota confirm 29.9 | Pol kappa inh-2 18.9 | Pol eta inh-2 inconclusive
Cc1ccc(-c2nc3c4ccccc4[nH]c(=O)n3n2)cc1	Pol eta inh-1 inconclusive (no result: WRN helicase inh) | Pol iota confirm inconclusive | Pol eta inh-2 inconclusive
COc1ccc(C(C(=O)Nc2ccc(F)cc2)N(C(=O)Cn2nnc3ccccc32)C2CC2)cc1 (centres undefined)	none
O=C(NCc1ccc2c(c1)OCO2)c1cc2ncc(Br)cn2n1	Pol eta inh-1 10µM, POLB inh 14µM, Pol iota inh 22µM, WRN helicase inh inconclusive | Pol iota confirm inconclusive | Pol eta inh-2 inconclusive
O=C(CSc1nc(-c2ccc(F)cc2)nc2c1Cc1ccccc1O2)Nc1ccc(C(=O)O)cc1	Pol kappa inh-1 inconclusive, Pol eta inh-1 inconclusive, POLB inh 4.5µM, Pol iota inh 1.4µM, WRN helicase inh inconclusive, FEN1 inh inconclusive | TbPGK inh 2.1µM | Pol iota confirm 7.5 | Pol kappa inh-2 7.5
CCOc1ccc(S(=O)(=O)Nc2ccccc2C(=O)N2CCCC2)cc1	none
CCOC(=O)CN(C(=O)c1snc(C(N)=O)c1N)C(C(=O)NC1CCCCC1)c1ccc(F)cc1 (centres undefined)	Pol kappa inh-1 79.4µM, Pol eta inh-1 35.5µM, POLB inh 20µM, Pol iota inh inconclusive | Pol iota confirm 42.3 | Pol eta inh-2 inconclusive

Source: PubChem BioAssay
